Screens (PubChem BioAssay)
Dicer inh: blocks human Dicer maturation of pre-miR-21; Q9UPY3; cat-ELCCA pre-miR-21 Dicer processing, chemiluminescence; active compounds read high; z-score at 25 µM; 6% of 47,000 active; in the data active = z-score above about 3, passing the limit was not always enough;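 also: plate controls were vehicle for no effect and no enzyme for full effect; higher signal means more uncleaved substrate so more Dicer inhibition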
An asterisk follows results filed as active. Many of the other results were omitted from the sample, so hits are more common in it than they were.

SMILES | Dicer inh
COc1ccc(S(=O)(=O)Nc2ccc(N3CCOCC3)cc2)cc1 | -0.27
COC(=O)Nc1ccc(S(=O)(=O)N2CCCc3ccccc32)cc1 | 0.04
Cc1nn(Cc2nnc(SCC(=O)c3ccc(Cl)cc3)n2C)c(C)c1[N+](=O)[O-] | 2.1
c1ccc(CN2CCC(N3CCN(C4CCCCC4)CC3)CC2)cc1 | 0.42
CC1(C)CC(=O)C(C(C2=C(O)CC(C)(C)CC2=O)c2cccc(O)c2O)C(=O)C1 (stereo not given) | 4.3*
CCc1ccc(NC(=S)NNS(=O)(=O)c2ccc(C)cc2)cc1 | -0.96
COc1ccc(O)c(C2=NN3C(C2)c2cc(Br)ccc2OC3c2ccsc2)c1 (stereo not given) | 1.4
N#Cc1c(-c2ccccc2)c(-c2ccccc2)n[nH]c1=S | 0.79
Cc1ccc2c(C)nc(NC3=NCN(Cc4ccco4)CN3)nc2c1 | -0.72
COc1ccccc1C1Nc2ccccc2NC2=C1C(=O)CC(c1ccc(Cl)cc1)C2 (stereo not given) | 4.3*
CC1=C(C#N)C(c2ccccc2F)C2=C(CCCC2=O)N1 (stereo not given) | 6.6
CCOC(=O)c1sc(-c2ccccc2)nc1OC | 1.7
O=C(O)CCc1nc2ccc(C(=O)O)cc2[nH]1 | 3.7*
Cc1nn(C)c2oc(=O)cc(C(F)(F)F)c12 | -1.9
O=c1c(Oc2ccccc2Cl)c(C(F)(F)F)oc2cc(O)ccc12 | 3.3*
O=C(Cn1c(=O)sc2ccccc21)NCc1ccccc1 | 0.61
CCOC(=O)C1=C(C)Nc2nnnn2C1c1cc(OC)ccc1OC (stereo not given) | 1.6
CCOC(=O)c1c(NC(=O)CN(CC)CC)sc2c1CCCC2 | -0.77
NS(=O)(=O)c1ccc(CCNCc2cccs2)cc1 | 3.1*
COC(=O)c1cc(-c2ccc(F)cc2)no1 | 1.5
COCC(C)NC(=O)c1cc2c(C)cc(C)cc2[nH]1 (stereo not given) | -2.8
O=S(=O)(Nc1ncccn1)c1ccc(F)cc1 | -1.4
COc1ccc(-c2nc3n(n2)C(c2cccc(OC)c2OC)C2=C(CC(C)(C)CC2=O)N3)cc1 (stereo not given) | 2.3
O=C(NC1CC1)c1cc2n(n1)C(C(F)(F)F)CC(c1ccco1)N2 (stereo not given) | -0.56
CCOC(=O)c1cc(C)nc(Sc2ccc(Cl)cc2)n1 | -1.6
SMILES | Dicer inh
O=C(CC(Sc1ccc(Cl)cc1)c1ccc(Cl)cc1)c1ccccc1 (stereo not given) | -3.5
O=C(OCCN1CCN(C2=NS(=O)(=O)c3ccccc32)CC1)c1cccc2ccccc12 | 3.2*
COc1cc([C@@H]2Nc3c(C)cccc3[C@@H]3C=CC[C@@H]32)cc(Br)c1OC | 1.3
Nc1nonc1C(=O)NCCNCc1cccs1 | -0.27
Cc1noc(C)c1C(=O)Nc1ccc(N2CCOCC2)nc1N1CCOCC1 | -0.49
Cc1cc(C2=CSC3=NCCCN23)ccc1Cl | -0.65
O=C1c2ccccc2C(=O)N1CN1CCN(C(c2ccccc2)c2ccccc2)CC1 | 0.49
COc1cc2cc(-c3ccccc3)nc(C)c2cc1OC | 0.59
Cc1cc(C)c2oc(-c3cc(N)ccc3Cl)nc2c1 | 2.3
Cc1cc(C)c(S(=O)(=O)Nc2ccc(Br)c3cccnc23)c(C)c1 | 2.7
CC1=C(C(=O)OC2CCCC2)C(c2coc3ccc(Cl)cc3c2=O)C2=C(CCCC2=O)N1 (stereo not given) | 0.44
CC(C)(ONC(=O)Nc1ccccc1Cl)C(=O)O | -0.32
Cc1nn(C)c2sc(C(=O)Nc3ccc4nccnc4c3)cc12 | 2.2
Clc1ccc(Sc2nc3sccn3c2C=Nc2ccccc2)cc1 | 0.23
COc1ccc(-c2nc3sc4c(c3c(=O)[nH]2)CCCC4)cc1OC | 5.1*
COc1cc(C2C(C#N)=C(C)NC3=C2C(=O)CC(c2ccc(Cl)cc2)C3)ccc1OC(C)=O (stereo not given) | -0.11
CC(C)(C)c1ccc(-c2ncc(-c3cccc([N+](=O)[O-])c3)s2)cc1 | 0.03
Cn1c(N2CCCCC2)nc2c1c(=O)n(Cc1ccccc1F)c(=O)n2C | -0.48
O=c1oc(-c2cccs2)nc2c(Br)cc(Br)cc12 | -0.36
CCOC(=O)C1CCN(C(=S)NC2CC3C=CC2C3)CC1 (stereo not given) | 0.1
COc1ccc2c(c1)C(=O)/C(=C/c1ccc(Cl)cc1)CC2 | 1.7
c1ccc2cc3[nH]c(CN4CCOCC4)nc3cc2c1 | -0.55
OCCCCn1c(-c2ccccc2)cc2ccccc21 | -0.71
CS(=O)(=O)c1sc(Cl)c(-c2ccc(Cl)cc2)c1C#N | -8
N#CC(C#N)=NNc1ccccc1Oc1ccc(Cl)cc1Cl | 3.9*
SMILES | Dicer inh
CC(=O)/C(N=Nc1ccc(C(C)C)cc1)=C(\C)O | 0.77
CCOc1ccc(C2/C(=C(\O)c3ccc(OC)cc3)C(=O)C(=O)N2Cc2cccnc2)cc1OC (stereo not given) | 0.57
Cc1nn(C)c(=O)c2noc(/C=C/c3ccc(Cl)c(Cl)c3)c12 | -0.86
CN(C)/C=N/C1N=C(C2CC2)N(C)C(=O)N1 (stereo not given) | 2.1
CC(C)CC(NC(=O)OC(C)(C)C)C(N)=O (stereo not given) | -0.64
C=CCn1c(SCC(=O)c2c(C)[nH]c3ccccc23)nnc1-c1cccnc1 | -1.3
Cc1ccc2cccc(OS(=O)(=O)c3cc(Cl)cc(Cl)c3)c2n1 | -2.3
Cc1cc(C)n2nc(SCC(=O)Nc3ccc(C(C)C)cc3)nc2n1 | -0.19
CC(C)CC(=O)N1CCN(CC2CC=CCC2)CC1 (stereo not given) | 1.6
Cc1cccc(Cl)c1NC(=S)NCc1ccc(C#N)cc1 | 0.95
CCC(C)NC(=O)c1nn2c(c1Cl)NC(c1ccc(Cl)cc1)CC2C(F)(F)F (stereo not given) | 4.9*
CN(C)c1ccc2c3c(cccc13)C(=O)N(c1ccccc1)C2=O | 3.4*
CCOC(=O)c1sc(SC)c2c1CC(c1ccccc1)CC2=O (stereo not given) | 3.7*
CCN(CC)c1ncnc2sccc12 | 0.76
O=C(Nc1c(Cl)cccc1Cl)Oc1ccc(F)cc1Cl | -1.1
Cc1c(CCC(C)C)c(-n2ccnc2)n2c(nc3ccccc32)c1C#N | 3.5*
CC(C)(C)NNC(=S)Nc1cccc(F)c1 | -0.44
CC1(C)CC(=O)C2=C(C1)Nc1cc3c(cc1C2c1ccc(Cl)cc1)OCO3 (stereo not given) | 2.5
O=C1CCC(C(=O)Nc2ccc(N3CCOCC3)c(Cl)c2)=NN1 | 0.9
O=c1c2cc([N+](=O)[O-])ccc2oc2ncccc12 | -0.58
Cc1ccc(-c2csc(=N)n2-c2ccc(Cl)cc2)cc1 | -0.32
COc1ccc(-c2nc3c4c5c(sc4ncn3n2)CCCCC5)cc1OC | 1.1
Cc1ccc2oc(=O)n(CCC#N)c2c1 | -0.44
COCCCNC(=O)c1nc2ccccc2c(=O)n1NC(=O)c1c(F)cccc1F | 0.11
c1cc(-c2nc3ccccc3o2)nc(-c2nc3ccccc3o2)c1 | 0.28
CN(Cc1ccccc1)C(=O)Nc1ccccc1 | 3.7*
N/C(=N/OC(=O)Nc1ccc(Cl)cc1)c1csc([N+](=O)[O-])c1 | 5*
O=C(CSc1nc2ccccc2nc1N1CCOCC1)N1CCCc2ccccc21 | 3.4*
CCN1CCN(Cc2ccc3cccnc3c2O)CC1 | -1.2
CCOC(=O)c1sc(N/N=C2\CCCc3ccccc32)nc1C | -1.8
